Several values for one entry are separate records, joined by “and”; a condition that tells them apart may be missing. Identical values can stand only once. About 79,000 compounds went through this panel and 15% of them were active in at least one assay; those are over-represented in the sample as a whole. Activity calls are given as the source filed them. Cut-off read from the data, not from the text of the source: active = growth inhibition above about 70%; inactive = the rest.
test: NCI Yeast Anticancer Drug Screen. Data for the mec2-1 strain (AID 157); settings: S. cerevisiae mec2-1 strain, at 50.0 µM (retest, dose inferred, filed as 5.0), stronger effect = higher value
Method in brief: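 Each compound was tested on mec2-1 yeast, a strain altered in DNA damage repair or cell cycle control. Growth inhibition is reported relative to vehicle.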

Row | Compound | growth inhibition
1 | O=C(O)C1(Cc2ccccc2)Cc2cc3c(cc2C1)CCC3 | -4% (inactive)
2 | CC1=C(C(=O)Nc2c(C)cccc2C)C(c2ccc3c(c2)OCO3)C(C(=O)Nc2c(C)cccc2C)=C(C)N1 | 19% (inactive)
3 | COc1cc2c(c3c1/c(=N/N(C)C)c1ccccc1n3C)C=CC(C)(C)O2 | 85% (active)
4 | CC(=O)Nc1nc(N)c2ncn(C3OC(C(O)CO)C(O)C3O)c2n1 (configuration not stated) | 1% (inactive)
5 | CC(C)(Cc1nocc1C(C)(C)CC#N)c1cc(CC(C)(C)C2(C)OCCO2)no1 | -1% (inactive)
6 | CCOC(=O)c1c[nH]c2c(ccc3cccnc32)c1=O | 64% (inactive) and 43% (inactive)
7 | Cc1ncc(C[n+]2cccc(CCO)c2C)c(N)n1 | 60% (inactive) and 49% (inactive)
8 | Clc1ccc2c(c1)[nH]c1c2nc2ccccn21 | 98% (active)
9 | O=C(O)c1ccccc1C(=O)O | 4% (inactive)
10 | COC1/C=C/OC2(C)Oc3c(C)c(O)c4c(c3C2=O)C(=O)C=C(NC(=O)/C(C)=C\C=C\C(C)C2OC(C)(C)OC(C2C)C(C)C(OC(C)=O)C1C)C4=O (configuration not stated) | 79% (active)
11 | CCN(CC)CCCn1c2cc(=O)c(=O)cc-2[nH]c2cc(C)ccc21 | 27% (inactive)
12 | O=[N+]([O-])c1ccc(N/N=C/CC(O)(C(F)(F)F)C(F)(F)F)c([N+](=O)[O-])c1 | 98% (active)
13 | OCc1ccccc1C(c1ccccc1)c1ccccc1 | 99% (active)
14 | COc1ccc2[nH]c3c(C)c4ccncc4c(C)c3c2c1 | 99% (active)
15 | CC(C)CCC[C@@H](C)[C@H]1CC[C@H]2[C@@H]3CC=C4N5CCCN=C5CC[C@]4(C)[C@H]3CC[C@]12C | 99% (active)
16 | CC(C)CCCC(C)C1CCC2C3CC=C4CC([n+]5cccc6ccccc65)CCC4(C)C3CCC12C (configuration not stated) | 92% (active)
17 | O=C1/C(=C/c2ccc(Cl)cc2)CNC/C1=C\c1ccc(Cl)cc1 | 87% (active) and 78% (active)
18 | CCn1c2ccccc2c2ccc(N=Cc3ccc(N(C)C)cc3)cc21 | 17% (inactive)
19 | O=C1NC(=O)c2cc([N+](=O)[O-])ccc21 | 4% (inactive)
20 | O=c1[nH]c(SCc2c(Cl)c(Cl)c(Cl)c(Cl)c2Cl)nc(=S)[nH]1 | 44% (inactive)
21 | Cn1c2nc3ccccc3c-2cc2ccccc21 | 75% (active)
22 | O=Cc1cc(Br)ccc1O | 73% (active) and 77% (active)
